Test results reported in PubChem BioAssay (NCI).
This is part of a sample that, as a whole, favours compounds with a hit. Of some 83,000 tested, about 20% had one in any assay.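 In brief: 96-well plates, 48 h treatment, single concentration, percent growth endpoint.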 The source made the active and inactive calls. The calls were made as follows: active = growth percent below 10; inactive = the rest.

test system: SF-295 CNS; experiment: NCI-60 one-dose screen, 48 h (100 = growth as untreated, 0 = no growth, -100 = all killed); settings: 10 µM unless noted

SMILES	growth
O=C(CSc1nc2ccccc2c(=O)[nH]1)NCCN1CCCCC1	103% (inactive)
N#Cc1c(-c2ccccc2Cl)cc(-c2c[nH]c3ccccc23)[nH]c1=O	75.8% (inactive)
CCCCSc1nc(Nc2ccc(C(C)=O)cc2)c(C#N)c(-c2ccc(OC)cc2)n1	47.6% (inactive)
N/C(=N\c1nc2ccccc2s1)NC(=O)NCCCCCCO	21.4% (inactive)
O=C(NNc1ccccc1)n1c(=O)c2ccccc2c(=O)n1-c1ccccc1	87.2% (inactive)
CC(=O)Oc1ccccc1C(=O)[Se]CC(=O)Nc1cccc(C(F)(F)F)c1	-76.8% (active)
COc1ccc(Cc2nn(CC(=O)N/N=C/c3ccc(F)cc3)c(=O)c3c(C)noc23)cc1	-19.3% (active)
COc1ccc(C(=O)/C=C/c2ccc(Oc3nc(Nc4ccc(F)cc4)nc(N(C)C)n3)c(OC)c2)cc1	51.5% (inactive)
O=C(N/N=C/c1ccc(-c2ccc(O)cc2)o1)c1[nH]c2ccc(Br)cc2c1-c1ccccc1	-68.7% (active)
CC(=O)OC[C@@]1(C)C2CC[C@]3(C)C(CC=C4C5CC(C)(C)CC[C@]5(C(=O)Nc5ccc(Br)cc5)CC[C@]43C)[C@@]2(C)C[C@@H](OC(C)=O)[C@@H]1OC(C)=O (stereo partly drawn)	26.8% (inactive)
Cc1ccc(-n2c(-c3cc4ccccc4nc3Cl)noc2=O)cc1	76.1% (inactive)
O=c1cc(-c2ccccc2)oc2cc(OCCCC[P+](c3ccccc3)(c3ccccc3)c3ccccc3)cc(O)c12	-96.1% (active)
Cc1ccc(Cc2cnc(NC(=O)c3ccc(/C=C4\SC(=S)N(C)C4=O)cc3)s2)cc1	8.52% (active)
C=C1CC[C@@H]2[C@]3(C)COC(c4cn[nH]c4-c4ccc(OC)cc4)O[C@@H]3CC[C@@]2(C)[C@@H]1C/C=C1/C(=O)OCC1O (stereo partly drawn)	-41.9% (active)
Cc1ccc(/C=C/c2n(Cc3ccc4ccccc4c3)c3ccccc3[n+]2Cc2ccc3ccccc3c2)cc1	-98.5% (active)
Cc1c(C(=O)NNC(=O)c2ccc(Cl)cc2)nnn1-c1ccc(Br)cc1	90.9% (inactive)
CC(=O)Nc1cccc(Nc2nc(NCc3ccccc3)c3ccccc3n2)c1	-98.9% (active)
C[C@H](Nc1nc(NCCc2ccccc2)nc2ccccc12)c1ccccc1	-95.8% (active)
Cc1c(C(=O)NNC(=O)Nc2ccc(Cl)cc2)nnn1-c1ccc(Br)cc1	98.8% (inactive)

SMILES	growth
O=c1oc2ccccc2cc1-c1csc(N=Nc2c(O)[nH]c3ccc(Cl)cc23)n1	87.9% (inactive)
O=c1c2ccccc2nc(-c2ccccc2)n1/N=C/c1ccc2ccccc2c1	46.8% (inactive)
CN(C)c1nc(NCCNS(=O)(=O)c2ccc(C3=Nc4c(N)nc(N)nc4NC(c4ccccc4)C3)cc2)nc(Nc2ccc(F)cc2)n1 (stereo not drawn)	42.6% (inactive)
O=C(O)c1cccc(-c2ccc(/C=N/NC(=O)c3[nH]c4ccc(Br)cc4c3-c3ccccc3)o2)c1	72.3% (inactive)
Cc1ccc2c(N)c(C(=O)Nc3ccc(OC(F)(F)F)cc3)sc2n1	42.9% (inactive)
COc1cc(/C=C/C(=O)c2nnn(-c3ccc(Cl)cc3)c2C)cc(OC)c1OC	51.8% (inactive)
N#Cc1ccc(C(=O)Nn2c(N)cc3ccccc3c2=O)cc1	99% (inactive)
COc1cc(-c2ccc(/C=N/NC(=O)c3[nH]c4ccc(Br)cc4c3-c3ccccc3)s2)cc(OC)c1OC	49.6% (inactive)
N#Cc1c(-c2ccc(Br)cc2)nc2n[nH]c(-c3ccc(Br)cc3)c2c1-c1ccc(F)cc1	98.9% (inactive)
Cn1nc(C(F)(F)F)cc1-c1cc(Cl)c(COc2ccc(Cl)cc2)c(-c2ccc(Cl)c(C(F)(F)F)c2)c1O	-70.8% (active)
CC1=C(C(=O)OCc2ccccc2)C(c2c(O)cc(O)cc2O)n2c(nc3ccccc32)N1 (stereo not drawn)	25.4% (inactive)
Cc1ncsc1-c1ccc(CNC(=O)[C@@H]2C[C@@H](O)CN2C(=O)[C@@H](NC(=O)C2(F)CC2)C(C)(C)C)c(OCCOCCOCCOCCOc2nc(Nc3cc(S(C)(=O)=O)ccc3N[C@@H](c3cccc4c3OC(F)(F)O4)c3ncccc3Cl)nc(N3CCNCC3)n2)c1	101% (inactive)
N#Cc1c(-c2ccc(Cl)cc2)nc2n[nH]c(-c3ccc(Cl)cc3)c2c1-c1cccs1	63.6% (inactive)
COc1cccc(-c2c(C#N)c(-c3ccc(Cl)cc3)nc3n[nH]c(-c4ccc(Cl)cc4)c23)c1	64.5% (inactive)
CCCCn1c(O)c(N=Nc2nc(-c3cc4ccccc4oc3=O)cs2)c2cc(Br)ccc21	105% (inactive)
C=C1CC[C@@H]2[C@]3(C)COC(c4cn(-c5ccccc5)nc4-c4ccccc4)O[C@@H]3CC[C@@]2(C)[C@@H]1C/C=C1/C(=O)OC[C@H]1O (stereo partly drawn)	-97.5% (active)
CCCCCCn1c(O)c(N=Nc2nc(-c3cc4ccccc4oc3=O)cs2)c2ccccc21	47.8% (inactive)
CSc1ccc(C(=O)Nc2ccc3nnn(/C(C#N)=C/c4ccccn4)c3c2)cc1	34.8% (inactive)
CCOC(=O)C1=C(N)N(c2ccccc2)C2=C(C(=O)CC(C)(C)C2)C1c1cccc(Cl)c1Cl (stereo not drawn)	53.5% (inactive)
